# Screens deposited in PubChem BioAssay by National Center for Advancing Translational Sciences (NCATS).
# The list is not random: actives were taken first. Their share in the collection is about 15%.
# RORgamma inh: qHTS for inhibitors of ROR gamma transcriptional activity. Nuclear receptor ROR-gamma (Mus musculus), P51450. Drosophila S2 Gal4-RORgamma UAS-luciferase reporter, 20 h. Potency, µM (series often up to 53.6 µM), for inactives: top-dose activity change, negative = inhibition, usual class: inhibitors. 5.4% of 310,000 active; also: nearly all actives have a fitted effect of over 60% in size
#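 ROR gamma transcriptional activity was tracked as Gal4-UAS luciferase output in stably transfected Drosophila Schneider cells, with compound added 1 hr before 700 uM copper sulfate induction and a 20 hr ambient-temperature incubation.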
# VP16 counter: VP16 counterscreen qHTS for inhibitors of ROR gamma transcriptional activity; Drosophila S2 Gal4-VP16 UAS-luciferase, luminescence, 20 h; Potency, µM (doses to about 53.6 µM), without a hit: at the top dose activity, negative = inhibition, usual class: inhibitors; 3.5% of 310,000 active;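 also: Gal4-VP16 expression switched on by copper sulfate through the metallothionein promoter; nearly all actives have a fitted effect of over 50% in size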
# TDP1 cell noCPT: qHTS for Inhibitors of human tyrosyl-DNA phosphodiesterase 1 (TDP1): qHTS in cells in absence of CPT. AID 686978, 2013. DT40 Tdp1-/- hTDP1 cells, no CPT, ATP luminescence, 48 h. 15% of 420,000 active. Potency, µM (top dose mostly 46.2 µM), inactives show top-dose activity change, negative = growth inhibition, most hits filed as inhibitors; also: nearly all actives have a fitted effect of over 55% in size
#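 Camptothecin absent (DMSO only). Human TDP1-complemented DT40 knockout cells, 400 cells/well, 37 °C for minimum 48 hr; ATP measured via CellTiter-Glo, 30 min dark incubation, luminescence.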
# ELG1 repair inh: qHTS screen for small molecules that inhibit ELG1-dependent DNA repair in human embryonic kidney (HEK293T) cells expressing luciferase-tagged ELG1 | AID 504467, 2011 | HEK293T ELG1-luciferase reporter, luminescence, 16 h; DNA damage induced by 5-fluorouridine | 2.3% of 330,000 active | Potency, µM (doses to about 46.1 µM), for inactives: top-dose activity change, negative = inhibition, usual class: inhibitors; also: nearly all actives have a fitted effect of over 55% in size
#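 Overnight (16 hr) co-exposure of 2,000 cells/well to 5-fluorouridine and compound at 37 °C preceded detection. Luciferase was quantified via ONE-Glo luminescence; loss of signal denotes inhibition.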
# DT40 TDP1 CPT: qHTS for Inhibitors of human tyrosyl-DNA phosphodiesterase 1 (TDP1): qHTS in cells in presence of CPT. chicken DT40 Tdp1-/-;hTDP1 cells + 20 nM CPT, ATP luminescence, 48 h. Potency, µM (doses to about 46.2 µM), for the others: at the top dose activity change, negative = growth inhibition, actives largely listed as inhibitors. 12% of 420,000 active. AID 686979, 2013; also: nearly all actives have a fitted effect of over 55% in size
#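 Cell growth measured by CellTiter-Glo luminescence after a minimum 48 h, 37 C compound exposure with 20 nM CPT in Tdp1-knockout DT40 cells stably expressing hTDP1, seeded 400/well; qHTS titration format.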
# ALOX12 inh: Primary qHTS assay for inhibitors of human arachidonate 12S-lipoxygenase (ALOX12): Round 2 | AID 1671190, 2021 | 1.1% of 580,000 active | Polyunsaturated fatty acid lipoxygenase ALOX12 (Homo sapiens), P18054 | purified 12hLO, xylenol orange hydroperoxide absorbance | Potency, µM (series often up to 108 µM), inactives show top-dose activity change, negative = inhibition, actives largely listed as inhibitors
# Target sequence (P18054 whole entry, looked up): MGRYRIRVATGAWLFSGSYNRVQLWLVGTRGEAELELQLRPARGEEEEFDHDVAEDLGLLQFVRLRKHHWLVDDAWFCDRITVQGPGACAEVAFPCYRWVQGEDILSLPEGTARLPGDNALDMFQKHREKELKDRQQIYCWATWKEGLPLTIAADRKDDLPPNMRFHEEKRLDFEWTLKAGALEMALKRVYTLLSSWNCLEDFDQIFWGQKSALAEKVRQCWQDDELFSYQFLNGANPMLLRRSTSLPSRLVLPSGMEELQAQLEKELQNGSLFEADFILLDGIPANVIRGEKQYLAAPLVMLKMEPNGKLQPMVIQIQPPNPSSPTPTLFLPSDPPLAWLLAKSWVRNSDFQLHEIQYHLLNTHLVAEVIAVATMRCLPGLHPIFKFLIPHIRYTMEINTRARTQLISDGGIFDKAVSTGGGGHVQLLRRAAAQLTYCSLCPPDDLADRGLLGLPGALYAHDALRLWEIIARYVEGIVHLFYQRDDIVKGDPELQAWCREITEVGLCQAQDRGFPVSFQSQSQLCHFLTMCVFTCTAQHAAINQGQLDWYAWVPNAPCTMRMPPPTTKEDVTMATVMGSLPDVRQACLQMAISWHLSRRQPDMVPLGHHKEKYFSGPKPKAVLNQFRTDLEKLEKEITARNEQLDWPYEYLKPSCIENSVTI
#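 Purified human 12hLO at 150 nM in 25 mM Hepes, 0.01% Triton X-100, pH 7.0, preincubated 15 min at room temperature with compound. Reaction started with 40 uM arachidonic acid, 30 min at room temperature. Hydroperoxide measured by Fe-xylenol orange, 573/405 nm absorbance ratio.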
# * marks the source's active call; other numbers are inactive results; ? = inconclusive; . = not tested or not shown; ! = not active in a repeat; [ ] = remark or other dose. Calls follow the shape of the dose curve; as a rule, active = well fitted curve in the direction sought with a large enough effect; inconclusive = small, poorly fitted or top-dose-only effect, or another doubt; inactive = no such curve, though single readings can be large; an effect the other way counts as inactive or inconclusive. % is scaled to controls: 0 for no effect and ±100 for the full control effect; potency is read from the fitted curve at half-maximal effect.
SMILES,RORgamma inh,VP16 counter,TDP1 cell noCPT,ELG1 repair inh,DT40 TDP1 CPT,ALOX12 inh
COc1ccc(C(=O)NC(=S)NNC(=O)c2ccc(NC(C)=O)cc2)cc1Br,7.9µM*,?,?,?,?,13µM*
COc1ccc(CN(Cc2ccccc2)C(=O)CN2CCN(C)CC2)cc1COc1ccc(NC(C)=O)cc1,.,.,18µM*,.,?,.
COc1ccccc1CNC(=O)C1CCCN(S(=O)(=O)c2ccc3c(c2)C(C)(C)C(=O)N3C)C1 (stereo not drawn),2%,2%,15µM*,-23%,?,-4%
COc1ccc(CN(C(=O)Cn2nnc(-c3ccc(C)o3)n2)C(C(=O)NCC2CCCO2)c2ccco2)cc1 (stereo not drawn),5µM*,7.1µM*,?,?,-28%,-1%
Cc1noc(C)c1C(=O)Nc1ccc(N(C)C)cc1,4%,-9%,38%,-1%,-12%,435%
O=C(Nc1ccccc1N1CCOCC1)c1ccco1,-14%,17%,?,9%,1%,-24%
CC(C)OCCCNC(=O)c1ccc(CSc2nc3cccnc3n2Cc2ccccc2)cc1,.,.,23µM*,.,?,-2%
CCCNC(=O)NC(=O)CN(C)CC(=O)Nc1ccccc1CC,.,.,.,.,.,22%
CC(Cc1c[nH]c2ccccc12)NC(=O)CCNc1nc(Cl)nc2nc[nH]c12 (stereo not drawn),.,.,.,.,.,1%
CC1(C)CC(=O)C(CS(=O)(=O)c2ccccc2)=C(Cl)C1,?,?,2.9µM*,-8%,5.2µM*,0%
CC(=O)Nc1ccc(/C(C)=N\OC(C)C(=O)Nc2cccc(C)c2)cc1 (stereo not drawn),.,.,.,.,.,-24%
O=C(/C=C/c1cccc(F)c1)NNC(=O)C1CCCCC1,.,.,.,.,.,26%
c1ccc(Cn2nnc3c(N4CCc5ccccc54)ncnc32)cc1,-3%,7%,0%,?,-8%,-11%
Cc1ccc(Oc2ccccc2/C=N/O)cc1,-24%,-5%,21µM*,-16%,12µM*,0%
COc1ccccc1C(=O)Nc1sc2c(c1C(=O)NCc1ccco1)CCCC2,39%,9%,-20%,2%,?,?
CCS(=O)(=O)N1N=C(c2ccccc2)CC1c1ccc2nccnc2c1 (stereo not drawn),78%,-17%,10µM*,0%,?,13%
Cc1cc(C(=O)NNC(=S)NC(=O)c2ccccc2)cs1,.,.,.,.,.,28µM*
CCOC(=O)C(NC(=O)/C=C/c1cc(Cl)c(OCC)c(OC)c1)C(=O)OCC,.,.,.,.,.,6%
CCN(CC)S(=O)(=O)c1ccc(N2CCN(c3ccccc3O)CC2)nc1,?,-2%,21µM*,-20%,?,-6%
COc1ccc(N/C(N)=N/c2nc(C)cc(C)n2)cc1,.,.,?,.,-21%,-5%
Cc1cccc(NNC(N)=S)c1,?,10µM*,?,1%,?,-30%
CCCn1c(CCCNC(=O)c2ccccc2OC)nc2ccccc21,.,.,18µM*,.,?,-9%
CCN(CC)C(=O)Oc1c(Cl)cc(Cl)c2cccnc12,3%,-11%,?,-9%,18%,1%
Cc1c(-c2ccc(Cl)cc2)c(=O)oc2ccc(OC(=O)N3CCOCC3)cc12,.,.,21µM*,.,?,2%
COc1ccc(-n2c(=O)c3c4c(sc3n3c(=S)[nH]nc23)CCC4)cc1,11µM*,-13%,-29%,-17%,12%,?
SMILES,RORgamma inh,VP16 counter,TDP1 cell noCPT,ELG1 repair inh,DT40 TDP1 CPT,ALOX12 inh
Cc1ccc(C(C)C)cc1OCC(=O)NCc1ccc(Cn2cccn2)cc1,.,.,.,.,.,0%
CCn1c(Cc2ccccc2)n[nH]c1=S,?,-25%,8%,14%,-3%,-1%
COc1ccc(-c2cc(N3CCCC(NC(=O)c4ccccc4Cl)C3)n[nH]2)cc1 (stereo not drawn),.,.,.,.,.,67%
COc1ccc(OC)c(CN2CCNc3cc(Nc4ccccc4)ncc3C2)c1,.,.,.,.,.,14%[176 µM]
C=CCn1cc(C(=O)c2cc(Br)ccc2O)cc(C#N)c1=O,43%,-24%,?,?,18µM*,?
CCN(CC)c1ccc(-c2nc(-c3ccccn3)no2)cc1[N+](=O)[O-],.,.,16µM*,.,-7%,0%
CC(C)NC(=O)C1(C)CCN1Cc1ccc(-c2ccccc2)cc1 (stereo not drawn),.,.,8.2µM*,.,12µM*,5%
CN1CCN(NC(=O)c2cc(-c3cccc(Cl)c3)nc3ccccc23)CC1,?,-26%,10µM*,9%,12µM*,-5%
Cc1ccc(OC(F)F)c(NC(=O)Nc2cccc(C(F)(F)F)c2)c1,5µM*,6.3µM*,?,?,13µM*,-7%
CCOC(=O)c1cnc(-n2nc(C)cc2C)nc1Nc1ccc(N(C)C)cc1,0.79µM*,1.1µM*,1.8µM*,15µM*,1.3µM*,0%
Cc1cccc(OCC(=O)Nc2cccc(OCc3cc(=O)n4cccc(C)c4n3)c2)c1,.,.,15µM*,.,21µM*,-1%
O=C(c1ccc(F)cc1)C1CCN(CCn2c(=S)[nH]c3ccccc3c2=O)CC1,7.9µM*!,14µM*!,15µM*,.,?,231%
Cc1ccc(NC(=O)CN2C(=O)COc3ccc(S(=O)(=O)N4CCCCC4)cc32)cc1N(C)C,.,.,21µM*,.,23µM*,-17%
Cc1cccc(N2CCN(C(c3ccccc3)c3nnnn3C(C)(C)C)CC2)c1C (stereo not drawn),-16%,0%,23µM*,?,?,10%
N=c1c2c(-c3ccccc3)c(-c3ccccc3)n(Cc3ccccc3)c2ncn1CCCn1ccnc1,10µM*,10µM*,?,?,16µM*,482%
Cc1nc2cccnc2n1CC1CCCN(S(=O)(=O)Cc2ccc(Cl)cc2)C1 (stereo not drawn),.,.,.,.,.,-9%
CCCNC(=O)C1(CC2CC(c3ccccc3)=NO2)CCN(C(=O)c2cc(OCC)c(OCC)c(OCC)c2)CC1 (stereo not drawn),.,.,?,.,?,1%
CC(C)NC(=O)N1[C@H](c2cccs2)[C@@H](C)C(=O)[C@@H](C)[C@@H]1c1cccs1,.,.,?,.,15µM*,1%
COc1ccc(C2c3ccc(O)cc3Oc3ncn(Cc4ccco4)c(=N)c32)cc1 (stereo not drawn),8%,23%,21µM*,-18%,12µM*,-12%
